Each structure is given as a SMILES string. Values joined by “and” are separate entries in the source; they are usually repeats but may differ in a detail not shown here. Identical values can stand only once. Records with an inconclusive call do not appear. Entries that show only a call come without a potency. Active and inactive are the calls of the source. The call rests on the fitted dose curve; in most records, active means well fitted curve in the direction sought with a large enough effect; inconclusive means small, poorly fitted or top-dose-only effect, or effect the other way; inactive means flat fitted curve, though single readings scatter.

This assay can be described thus: Total Fluorescence Confirmation Counterscreen for Inhibitors of the Interaction of Thyroid Hormone Receptor and Steroid Receptor Coregulator 2, Fluorescein Fluoroprobe. The conditions noted are these: TRbeta/SRC2-fluorescein mix, total fluorescence interference; series mostly up to 92.2 µM. From the text:
NIH Molecular Libraries Probe Production Network [MLPCN] NIH Chemical Genomics Center [NCGC] MLPCN Grant: DK058080 Assay Provider: R. Kip Guy, St. Jude Children's Research Hospital NCGC Assay Overview: Thyroid receptor (TR) regulates many homeostatic processes including basal metabolism, cardiovascular function, body weight, and lipid trafficking. TR modulators are potential therapeutics for obesity and hyperlipidemias but current thyroid analogs have undesirable side effects, particularly cardiac stimulation. To identify inhibitors that specifically prevent the interaction of TR with the steroid receptor coregulator 2 (SRC2), a fluorescence polarization assay was screened (Arnold et al., 2006). This assay detects interaction of the ligand-binding domain of human TRbeta with a fluorescein labeled SRC2 peptide, corresponding to a 20 amino acid region of the nuclear receptor interaction domain. Total fluorescence (555 nm excitation and 632 nm emission) was measured to identify potential fluorescent and light absorbing compounds. Such compounds may be artifacts that interfere with the fluorescence polarization assay. This assay is a confirmation assay for AID 1479. Arnold, L. A.; Estebanez-Perpina, E.; Togashi, M.; Shelat, A.; Ocasio, C. A.; McReynolds, A. C.; Nguyen, P.; Baxter, J. D.; Fletterick, R. J.; Webb, P.; Guy, R. K. A high-throughput screening method to identify small molecule inhibitors of thyroid hormone receptor coactivator binding. Sci STKE 2006, p 13.
NCGC Assay Protocol Summary: For screening, 5 uL/well 0.6 uM TRbeta and 20 nM SRC2 Fluorescein in protein buffer (20mM Tris hydrochloride, 100mM NaCl, 10% glycerol, 1mM EDTA, 0.01% NP-40, 1mM DTT, 1uM T3 and 5% DMSO) was dispensed into black solid 1536-well plates (Grenier) using a solenoid-based dispenser. Following transfer of 23 nL compound or DMSO vehicle by a pin tool, the plates were centrifuged 15 s at 1000 RPM and incubated 5 hr at ambient temperature. The plates were read by an Envision (Perkin Elmer) to detect fluorescence polarization of SRC2 Fluorescein (480 nm excitation and 535 nm emission). Data were normalized to unbound (all components except TRbeta) and bound SRC2 Fluorescein controls. Total fluorescence (TF) was calculated as follows: TF = S + 2P where S and P are fluorescence readings in the parallel and perpendicular channels, respectively. In this assay, we provide % activity data for each concentration as well as potencies for the active compounds.
For orientation: Counterscreens check selectivity or assay interference.
Consider `Nc1cccnc1Sc1cc(Cl)c(Cl)cc1Cl`, for which the Potency entry is “inactive”. As for `CC(NC(=O)Nc1ccc(O)cc1)(C(F)(F)F)C(F)(F)F`, the total fluorescence change, positive = fluorescent was 8.06% [at 11.6 µM] (inactive). As to `CS(=O)(=O)c1ccc(C(=O)OCC(=O)NC(=O)C2CCCCC2)cc1[N+](=O)[O-]`, the total fluorescence change, positive = fluorescent is 3.5% [at 0.0112 µM] (inactive).

Turning to `Cc1ccccc1Nc1cc2ccccc2c(=O)[nH]1`, the Potency is 25.1 µM [fluorescent] (active) and 44.7 µM [fluorescent] (active). On the same count and under the same terms, the same measure for `CCCc1nc2c(=O)n(C)c(=O)nc-2n(C)n1`: “inactive”; for `Nc1c(C(=O)NCc2ccco2)c2nc3ccccc3nc2n1CCc1ccccc1`: “inactive”. In the case of `COc1cc(NCCCC(C)N)c2ncccc2c1` (stereo not given), the total fluorescence change, positive = fluorescent was -9.55% [at 11.6 µM] (inactive). The same measure, in the same setting: the result for `O=C(O)C1C2C=CC(O2)C1C(=O)Nc1ccc(S(=O)(=O)N2CCc3ccccc32)cc1` (stereo not given) reads 3.65% [at 11.6 µM] (inactive); that for `COc1ccc(C(=O)/C=C/Nc2ccc(S(=O)(=O)Nc3ncccn3)cc2)cc1`, 8.87% [at 0.0112 µM] (inactive); that for `CCCCCCN=CC1=C(O)CC(C)(C)CC1=O`, -5.99% [at 0.0112 µM] (inactive). On the same count and under the same terms, the result for `COc1ccc2ccc3c(c2c1)N=CC1(O3)N(C)c2ccccc2C1(C)C` (stereo not given) reads -5.71% [at 0.0112 µM] (inactive). For `Nc1cc(-c2ccncc2)c[nH]c1=O`, the Potency entry is “inactive”. Still for that read-out and setting: the same measure for `CC1=NN(Cc2ccccc2)C(=O)C1`: “inactive”; for `CCc1ccc2c(c1)c1nc(C)sc1n2CC`: “inactive”. On to `O=C1CNC(=S)N1c1nc(-c2ccccc2)cs1`, for which the total fluorescence change, positive = fluorescent is 7.24% [at 0.0112 µM] (inactive). On the same count and under the same terms, the result for `CCOc1cc(N2CCOCC2)c(OCC)cc1NC(C)C(=O)N1CCN(CC)CC1` (stereo not given) reads 10.4% [at 11.6 µM] (inactive); that for `C/C(=C\C(=O)c1ccccc1)Nc1ccc(O)cc1`, 10.3% [at 11.6 µM] (inactive). As to `O=C1CCCC(O)=C1N=Nc1cccc(S(=O)(=O)N2CCOCC2)c1`, the Potency result was “inactive”.

As to `Cc1nnc(SCC(=O)Nc2ccc(N(C)C)cc2)[nH]c1=O`, the Potency result is “inactive”. For the compound `O=C(Nc1nc2ccc(Cl)cc2s1)c1ccc(N2CCCCC2)c([N+](=O)[O-])c1`, the Potency result was “inactive”. `CN1c2ccccc2C(C)(C)C12C=Nc1c(ccc3ccccc13)O2` (stereo not given): the Potency entry is “inactive”. For `Nc1cc(-c2ccccc2)c[nH]c1=O`, the Potency is 39.8 µM [fluorescent] (active).

For `COc1cc(C(c2c(C)[nH][nH]c2=O)c2c(C)[nH][nH]c2=O)ccc1OC(=O)c1cccc(C)c1`, the Potency entry is “inactive”. As to `CC1(C)CC(=O)C(N=Nc2cccc(S(=O)(=O)N3CCOCC3)c2)=C(O)C1`, the Potency result was “inactive”.

Consider `COc1ccc(C(=O)Oc2ccc(C(c3c(C)[nH][nH]c3=O)c3c(C)[nH][nH]c3=O)cc2OC)cc1`, for which the Potency result is “inactive”.

Regarding `CC1=NN(c2ccc(F)cc2)C(=O)C1C(c1cccc(O)c1)c1c(C)[nH]n(-c2ccc(F)cc2)c1=O` (stereo not given), the Potency result was “inactive”.

`CCN(C(=O)C1CCCN(c2ncnc3onc(-c4ccc(F)cc4)c23)C1)c1ccccc1` (stereo not given): the Potency result is “inactive”. Consider `Cn1c(CCN2CCCCC2)nc2cc(NS(=O)(=O)c3ccc(Cl)cc3)ccc21`, for which the total fluorescence change, positive = fluorescent was 13% [at 0.0112 µM] (inactive). Consider `Cn1c(=O)[nH]c2nnc(-c3ccc(Cl)c(Cl)c3)nc2c1=O`, for which the Potency result was “inactive”. As for `CC(=O)c1cccc(NC(=O)COC(=O)c2ccc(S(C)(=O)=O)c([N+](=O)[O-])c2)c1`, the total fluorescence change, positive = fluorescent was 9.6% [at 11.6 µM] (inactive). On to `CCOc1ccc(NC(=O)C(c2ccccn2)N(C(=O)CCl)c2ccc(F)cc2)cc1` (stereo not given), for which the total fluorescence change, positive = fluorescent is 17.5% [at 5.76 µM] (inactive). For `C=CCSc1nnc2n(-c3ccccc3OC)c(=O)c3c4c(sc3n12)CCC4`, the Potency entry was “inactive”. The same measure, in the same setting: the same measure for `Cc1c(C#N)c(O)n(CCO)c(=O)c1N=Nc1ccc2c(c1)COC2=O`: “inactive”; for `CCOc1cc(C(c2c(C)[nH][nH]c2=O)c2c(C)[nH][nH]c2=O)ccc1OS(=O)(=O)c1ccc(C)cc1`: “inactive”.

With `COc1cc(/C=C(\C#N)C(=O)NCC2CCCO2)ccc1OCCC(C)C` (stereo not given), the Potency result is “inactive”.

Regarding `COc1ccccc1Nc1cc2ccccc2c(=O)[nH]1`, the Potency is 44.7 µM [fluorescent] (active). On the same count and under the same terms, the result for `Cn1cc[nH]c1=S` reads “inactive”. Still for that read-out and setting: the same measure for `N#Cc1c(NC(=O)c2ccccc2Cl)n(Cc2ccccc2)c2nc3ccccc3nc12`: “inactive”; for `O=c1[nH]c(Nc2ccccc2)cc2ccccc12`: 35.5 µM [fluorescent] (active); for `CN1N=C(C(C)(C)C)CC1=O`: “inactive”.

These data come from PubChem BioAssay AID1571 (National Center for Advancing Translational Sciences (NCATS), 2009).
